Screening results as filed in PubChem.
mHTT-CaM PPI inh: mHTT-calmodulin interaction abrogation | AlphaScreen His-mHTT/GST-CaM binding, luminescence | P42858 | 190,000 tested, 3.6% active | inhibition, % at 15 µM
Pf apPOL block: Pf-apPOL DNA polymerase inhibition. Recombinant Pf-apPOL, molecular beacon fluorescence, 1.5 h. inhibition, % at 10 µM. 210,000 tested, 0.25% active
Numbers stand for hits; ! = not confirmed by another sample. A selection: hits, their analogues and other compounds. The true share with any hit is near 3.5%. No stated cut-off is given here; in the data, active means inhibition above about 50%; inactive means the rest.

How did COc1cc(Br)c(/C=C/c2ccc3cccc(O)c3n2)cc1OC do in these assays?
mHTT-CaM PPI inh: inactive; Pf apPOL block: inactive

What do the screens show for `CC1CCN(S(=O)(=O)c2ccc3[nH]c(=O)cc(C(=O)NC4CCCC(C)C4C)c3c2)CC1` (stereo unspecified)?
mHTT-CaM PPI inh: inactive; Pf apPOL block: inactive

What do the screens show for `Cc1cccc(/C=C2\N=C(c3cccc(Cl)c3)OC2=O)c1`?
mHTT-CaM PPI inh: inactive; Pf apPOL block: inactive

What do the screens show for `O=C1NC(=NS(=O)(=O)c2ccccc2)S/C1=C\c1ccc2c(c1)OCO2`?
mHTT-CaM PPI inh: inactive; Pf apPOL block: inactive

What do the screens show for `O=C(c1ccc(N2CCCC2)nn1)N1CCN(c2ncccn2)CC1`?
mHTT-CaM PPI inh: inactive; Pf apPOL block: inactive

What do the screens show for `COc1ccc(-c2ccc(CN3C(C(C)C)C(=O)N(Cc4cn(CCC5OCCO5)nn4)CCS3(=O)=O)cc2)cn1` (stereo unspecified)?
mHTT-CaM PPI inh: inactive; Pf apPOL block: inactive

How did N#CC1=C(N)OC2=C(CC/C2=C\c2ccc(F)cc2)C1c1ccc(F)cc1 (stereo unspecified) do in these assays?
mHTT-CaM PPI inh: 77.0; Pf apPOL block: inactive

How did O=C(CS(=O)(=O)c1cccc2nsnc12)Nc1ccc(Br)cc1F do in these assays?
mHTT-CaM PPI inh: inactive; Pf apPOL block: inactive

How did O=C(Nc1nnc(C2CC2)o1)c1ccc(S(=O)(=O)N2CCCc3ccccc32)cc1 do in these assays?
mHTT-CaM PPI inh: 67.0!; Pf apPOL block: inactive

Results for COc1ccccc1-c1c(C(F)(F)F)oc2cc(OCC=C(C)C)ccc2c1=O ?
mHTT-CaM PPI inh: inactive; Pf apPOL block: inactive

Results for COc1ccc(-c2c3c(=O)n(C)c(=O)n(C)c3cn2Cc2ccccc2)cc1 ?
mHTT-CaM PPI inh: inactive; Pf apPOL block: inactive

How did CCc1nc2nc(C)cc(N3CCN(c4ccc(C)cc4C)CC3)n2n1 do in these assays?
mHTT-CaM PPI inh: 63.4; Pf apPOL block: inactive

What do the screens show for `COCCN1C(=O)C(O)=C(C(=O)c2cccs2)C1c1cccc(Cl)c1` (stereo unspecified)?
mHTT-CaM PPI inh: inactive; Pf apPOL block: inactive

What do the screens show for `CC(C)C1C(=O)N(Cc2cn(Cc3ccco3)nn2)CCS(=O)(=O)N1Cc1ccc(-c2ccc(F)nc2)cc1` (stereo unspecified)?
mHTT-CaM PPI inh: 60.0; Pf apPOL block: inactive

What do the screens show for `O=[N+]([O-])c1ccc(NC(c2ccccn2)c2ccc3cccnc3c2O)cc1` (stereo unspecified)?
mHTT-CaM PPI inh: 100.0; Pf apPOL block: inactive

How did CCN1CCC2(CC1)N=C(c1ccccc1O)CC(c1ccccc1O)N2 (stereo unspecified) do in these assays?
mHTT-CaM PPI inh: inactive; Pf apPOL block: inactive

How did C#CC(C=CC)OC(=O)c1ccccc1C(=O)O (stereo unspecified) do in these assays?
Pf apPOL block: 53

How did O=C(CCNCCO)c1ccccc1 do in these assays?
mHTT-CaM PPI inh: inactive; Pf apPOL block: inactive

Results for O=C(Nc1ccc(F)c(F)c1F)N1CC(=O)N2CCc3c(F)cccc3C2C1 (stereo unspecified) ?
mHTT-CaM PPI inh: inactive; Pf apPOL block: inactive

Results for Cc1cc(CN(C)C)c(O)c(CCc2ccccc2)n1 ?
mHTT-CaM PPI inh: inactive; Pf apPOL block: inactive

How did Cc1nc2c(C(=O)NCc3ccccc3)cnn2c(C)c1Cc1cccc(Br)c1 do in these assays?
mHTT-CaM PPI inh: 66.0; Pf apPOL block: inactive

How did O=C(COc1ccc(Cl)cc1)Nc1ccc(-c2cn3c(n2)SCC3)cc1 do in these assays?
mHTT-CaM PPI inh: inactive; Pf apPOL block: inactive

What do the screens show for `Oc1ccccc1-c1cc(-c2ccccc2)n[nH]1`?
mHTT-CaM PPI inh: inactive; Pf apPOL block: inactive

How did Cc1ccc(C(=O)N2CCC(CCNS(=O)(=O)c3ccc(F)c(Cl)c3)CC2)cc1 do in these assays?
mHTT-CaM PPI inh: 61.9; Pf apPOL block: inactive

What do the screens show for `O=[N+]([O-])c1ccc(CNc2ccc(F)c(F)c2)cc1`?
mHTT-CaM PPI inh: inactive; Pf apPOL block: inactive

Results for CCOC(=O)CCC(C#N)(c1ccc(Cl)cc1)N1CCOCC1 (stereo unspecified) ?
Pf apPOL block: inactive

How did CC1(C)Cc2ccccc2C2=C(C(=O)N3CCCCC3)C(=O)C(=O)N21 do in these assays?
mHTT-CaM PPI inh: inactive; Pf apPOL block: inactive

What do the screens show for `Cc1[nH]nc2c1C(c1ccccc1)C(C#N)=C(N)O2` (stereo unspecified)?
Pf apPOL block: inactive

What do the screens show for `O=C1OC(c2ccc(F)cc2)=N/C1=C\C(Cl)=C\c1ccccc1`?
mHTT-CaM PPI inh: inactive; Pf apPOL block: inactive

Results for COc1ccc(OC)c(NC(=O)Cc2ccc(OC)c(OC)c2)c1 ?
mHTT-CaM PPI inh: inactive; Pf apPOL block: 85.5

Results for COc1cccc(C(=O)N2CCN=C2SC)c1OC ?
mHTT-CaM PPI inh: inactive; Pf apPOL block: inactive

Results for O=C(O)c1nccnc1C(=O)Nc1cccc(O)c1 ?
mHTT-CaM PPI inh: inactive; Pf apPOL block: inactive

How did O=[N+]([O-])c1ccc(C2Nc3c(O)ccc(Br)c3C3C=CCC32)cc1 (stereo unspecified) do in these assays?
mHTT-CaM PPI inh: 100.0; Pf apPOL block: inactive
